Unmarked numbers belong to inactive results. Records with an inconclusive call do not appear. Calls of active or inactive are those of the source. Unless noted, calls come from the whole dose curve; as a rule, active = well fitted curve in the direction sought with a large enough effect in the repeat runs; inconclusive = weak or mixed curves; inactive = no such curve, though single readings can be large; an effect the other way counts as inactive or inconclusive.

Assay [1] has as its target Thyrotropin-releasing hormone receptor (Homo sapiens) (UniProt P34981). The experiment in a line: qHTS assay to identify small molecule agonists of the thyrotropin-releasing hormone receptor (TRHR) signaling pathway (AID 1346891; calls by dose curve;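 note: HEK293 cells expressing TRHR with calcium dye readout; series mostly up to about 58 µM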). In a few lines:
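Compounds were tested as agonists at 15 concentrations, in triplicate, on TRHR-Hek293 cells; calcium-sensitive dye fluorescence was recorded for 3 min following addition.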
A general note: Quantitative high-throughput screening tests each substance at several concentrations.

The nature of assay [2]: Human pregnane X receptor (PXR) small molecule agonists, qHTS cell viability counter screen (AID 1346977). Note: nearly all actives have a fitted effect of over 50% in size. The method in brief:
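Viability counter screen: CellTiter-Fluor signal in PXR-Luc HepG2 cells, 24hr compound exposure, 37C, 5% CO2.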

Assay [3] in a line: Caspase-3/7 induction in HepG2 cells by small molecules, qHTS assay (AID 1346978). Note: nearly all actives have a fitted effect of over 15% in size. In a few lines: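 Caspase-3/7 induction was measured by Caspase-Glo 3/7 luminescence (30 min, room temperature) after a 17 hr compound exposure of wild-type HepG2 cells seeded at 2,000 per well and pre-incubated 5 hr.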
Assay [4] in a line: Caspase-3/7 induction in CHO-K1 cells by small molecules, qHTS cell viability counter screen (AID 1346979). Note: nearly all actives have a fitted effect of over 35% in size. The method in brief:
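Viability readout by fluorescence (CellTiter-Fluor) on wild-type CHO-K1 cells exposed for 16hr at 37C and 5% CO2 to compounds delivered in DMSO; reagent incubated 1hr before reading.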

Assay [5] is described as follows: Caspase-3/7 induction in HepG2 cells by small molecules, qHTS cell viability counter screen (AID 1346981). Note: series mostly up to about 92 µM; nearly all actives have a fitted effect of over 30% in size. The method in brief:
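Wild-type HepG2 cells, 2,000/well, settled 5 hr at 37 C, 5% CO2 before compound addition. Viability read by CellTiter-Fluor fluorescence, reagent added after 16 hr compound exposure, then 1 hr at 37C, in the same wells as the caspase read.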

Assay [6] has as its target Nuclear receptor subfamily 1 group I member 2 (Homo sapiens) (UniProt O75469). The experiment in a line: Human pregnane X receptor (PXR) small molecule agonists, qHTS assay (AID 1346982). Note: nearly all actives have a fitted effect of over 35% in size. Note: potency is the fitted concentration of half-maximal effect. The method in brief:
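PXR-Luc HepG2 reporter cells (CYP3A4-driven luciferase) in 5% charcoal-stripped FBS medium, plated 5 h before compound addition, then treated 24 h at 37C. Luciferase read by ONE-Glo luminescence after 30 min at room temperature.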

The target in assay [7] is Cytochrome P450 2D6 (Homo sapiens) (UniProt P10635). The experiment in a line: Cytochrome P450 Family 2 Subfamily D Member 6 (CYP2D6) small molecule antagonists: luciferase reporter qHTS assay (AID 1671196). Note: nearly all actives have a fitted effect of over 50% in size. Note: potency is the fitted concentration of half-maximal effect. The method in brief: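 Cell-free P450-Glo system: CYP2D6 with proluciferin substrate was pre-incubated with compound for 10 min, then reacted with NADPH regeneration for 1 h at room temperature. Luciferin product was detected after 20 min, and data were reported as relative luminescence units.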
On the technique in general: Reporter assays use an easily measured gene product as a stand-in for the process of interest.

Assay [8] has as its target Cytochrome P450 2C19 (Homo sapiens) (UniProt P33261). The experiment in a line: Cytochrome P450 Family 2 Subfamily C Member 19 (CYP2C19) small molecule antagonists: luciferase reporter qHTS assay (AID 1671197). Note: nearly all actives have a fitted effect of over 65% in size. Note: potency is the fitted concentration of half-maximal effect. The method in brief:
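First, compounds are pinned into enzyme-substrate mix and held 10 min at room temperature. Second, NADPH regeneration solution is added and plates incubate 1 h at 37C. Third, detection reagent is added and luminescence read after 20 min.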

Assay [9] addresses Cytochrome P450 1A2 (Homo sapiens) (UniProt P05177). The experiment in a line: Cytochrome P450 Family 1 Subfamily A Member 2 (CYP1A2) small molecule antagonists: luciferase reporter qHTS assay (AID 1671199). Note: nearly all actives have a fitted effect of over 50% in size. Note: potency is the fitted concentration of half-maximal effect. The method in brief: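 P450-Glo CYP1A2 enzyme–proluciferin substrate mix with compound 10 min at room temperature, then NADPH regeneration 1 h at room temperature. Luciferin detection reagent added, luminescence read after 20 min; furafylline positive control.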

In assay [10] the target is Voltage-gated inwardly rectifying potassium channel KCNH2 (Homo sapiens) (UniProt Q12809). Put plainly: Human Ether-a-go-go-Related Gene (hERG) channel small molecule antagonists: fluorescence cell-based qHTS assay (AID 1671200).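 Note: hERG-expressing U2OS cells given a thallium stimulus after FluxOR II dye loading; series mostly up to about 77 µM; nearly all actives have a fitted effect of over 50% in size.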 The method in brief: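 Thallium served as the potassium surrogate; its influx into dye-loaded U2OS cells carrying the channel was measured by fluorescence over 2 min.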
(Block of hERG is tested as a sign of cardiac risk.)

The target of assay [11] is Cytochrome P450 3A4 (Homo sapiens) (UniProt P08684). The experiment in a line: Cytochrome P450 Family 3 Subfamily A Member 4 (CYP3A4) small molecule antagonists: luciferase reporter qHTS assay (AID 1671201). Note: nearly all actives have a fitted effect of over 50% in size. Note: potency is the fitted concentration of half-maximal effect. The method in brief: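 Relative luminescence units after 20 min with luciferin detection reagent served as read-out. Beforehand, CYP3A4 turned over a proluciferin substrate for 1 h at room temperature with NADPH regeneration, following 10 min compound preincubation.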

Assay [12] in a line: Caspase-3/7 induction in CHO-K1 cells by small molecules, qHTS assay (AID 1346980). Note: nearly all actives have a fitted effect of over 15% in size. In a few lines:
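Luminescent Caspase-Glo 3/7 read (30min, room temperature) quantified apoptosis induction. Cells were wild-type CHO-K1, treated with compound for 17hr at 37 C and 5% CO2.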

The target in assay [13] is Cytochrome P450 2C9 (Homo sapiens) (UniProt P11712). Put plainly: Cytochrome P450 Family 2 Subfamily C Member 9 (CYP2C9) small molecule antagonists: luciferase reporter qHTS assay (AID 1671198). Note: nearly all actives have a fitted effect of over 50% in size. Note: potency is the fitted concentration of half-maximal effect. The method in brief:
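Enzyme-substrate mix preincubated with compound 10 min at room temperature; reaction started with NADPH regeneration solution, 1 h 37C. Luminescent luciferin product read after 20 min detection reagent.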

Assay [14] addresses Nuclear receptor subfamily 1 group I member 2 (Rattus norvegicus) (UniProt Q9R1A7). The experiment in a line: Rat pregnane X receptor (rPXR) activation by small molecules, qHTS assay (AID 1346983). Note: nearly all actives have a fitted effect of over 20% in size. To be noted: rPXR luciferase reporter cells, One-Glo luminescence, 24 h; active compounds read high. The method in brief: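 Luminescent readout (One-Glo luciferase, 30 min room temperature) followed 24 hr compound treatment at 37 C of rPXR cells plated 2,000 per well and preincubated 5hr; qHTS format with compounds delivered in DMSO.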

For assay [15], the target named is Nuclear receptor subfamily 1 group I member 2 (Homo sapiens) (UniProt O75469). The experiment in a line: CYP3A4 induction through human pregnane X receptor (PXR) by small molecules, qHTS assay (AID 1346984). Note: nearly all actives have a fitted effect of over 40% in size. In a few lines:
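DPX-2 HepG2 cells carrying a PXR response element and CYP3A4-promoter luciferase construct, treated with compounds 24 hr at 37C. Then P450-Glo CYP3A4 Luciferin-IPA substrate (3uM final) for 3 hr at 37C, One-Glo added, luminescence read.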

For assay [16] the target is unchanged. Put plainly: Human pregnane X receptor (PXR) activation by small molecules, qHTS assay (AID 1346985). Note: nearly all actives have a fitted effect of over 40% in size. The method in brief:
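DPX-2 cells (HepG2 co-transfected with a PXR response element and a CYP3A4-promoter luciferase construct) were seeded at 2,000 per well, rested 5 hr at 37C, then exposed to DMSO-dissolved compounds for 24 hr. Activation was read as luciferase luminescence.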
% is set by controls: 0 for no effect and ±100 for the full control effect.

Sequence of Cytochrome P450 2C19 (Homo sapiens) (P33261 whole entry, looked up): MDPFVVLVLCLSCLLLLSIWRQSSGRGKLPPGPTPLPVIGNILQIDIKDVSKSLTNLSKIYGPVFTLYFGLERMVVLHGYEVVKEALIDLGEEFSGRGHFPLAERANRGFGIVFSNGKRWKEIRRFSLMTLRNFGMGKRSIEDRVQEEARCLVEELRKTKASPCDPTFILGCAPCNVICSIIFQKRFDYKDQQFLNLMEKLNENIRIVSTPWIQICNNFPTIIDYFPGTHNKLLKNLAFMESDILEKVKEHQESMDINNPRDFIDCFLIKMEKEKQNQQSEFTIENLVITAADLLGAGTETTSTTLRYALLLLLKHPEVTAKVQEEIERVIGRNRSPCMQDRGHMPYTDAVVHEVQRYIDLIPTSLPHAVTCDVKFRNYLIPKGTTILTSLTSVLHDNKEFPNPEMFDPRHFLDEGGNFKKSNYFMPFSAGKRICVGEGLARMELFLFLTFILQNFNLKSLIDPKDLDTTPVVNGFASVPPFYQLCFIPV
Sequence of Voltage-gated inwardly rectifying potassium channel KCNH2 (Homo sapiens) (Q12809 whole entry, looked up): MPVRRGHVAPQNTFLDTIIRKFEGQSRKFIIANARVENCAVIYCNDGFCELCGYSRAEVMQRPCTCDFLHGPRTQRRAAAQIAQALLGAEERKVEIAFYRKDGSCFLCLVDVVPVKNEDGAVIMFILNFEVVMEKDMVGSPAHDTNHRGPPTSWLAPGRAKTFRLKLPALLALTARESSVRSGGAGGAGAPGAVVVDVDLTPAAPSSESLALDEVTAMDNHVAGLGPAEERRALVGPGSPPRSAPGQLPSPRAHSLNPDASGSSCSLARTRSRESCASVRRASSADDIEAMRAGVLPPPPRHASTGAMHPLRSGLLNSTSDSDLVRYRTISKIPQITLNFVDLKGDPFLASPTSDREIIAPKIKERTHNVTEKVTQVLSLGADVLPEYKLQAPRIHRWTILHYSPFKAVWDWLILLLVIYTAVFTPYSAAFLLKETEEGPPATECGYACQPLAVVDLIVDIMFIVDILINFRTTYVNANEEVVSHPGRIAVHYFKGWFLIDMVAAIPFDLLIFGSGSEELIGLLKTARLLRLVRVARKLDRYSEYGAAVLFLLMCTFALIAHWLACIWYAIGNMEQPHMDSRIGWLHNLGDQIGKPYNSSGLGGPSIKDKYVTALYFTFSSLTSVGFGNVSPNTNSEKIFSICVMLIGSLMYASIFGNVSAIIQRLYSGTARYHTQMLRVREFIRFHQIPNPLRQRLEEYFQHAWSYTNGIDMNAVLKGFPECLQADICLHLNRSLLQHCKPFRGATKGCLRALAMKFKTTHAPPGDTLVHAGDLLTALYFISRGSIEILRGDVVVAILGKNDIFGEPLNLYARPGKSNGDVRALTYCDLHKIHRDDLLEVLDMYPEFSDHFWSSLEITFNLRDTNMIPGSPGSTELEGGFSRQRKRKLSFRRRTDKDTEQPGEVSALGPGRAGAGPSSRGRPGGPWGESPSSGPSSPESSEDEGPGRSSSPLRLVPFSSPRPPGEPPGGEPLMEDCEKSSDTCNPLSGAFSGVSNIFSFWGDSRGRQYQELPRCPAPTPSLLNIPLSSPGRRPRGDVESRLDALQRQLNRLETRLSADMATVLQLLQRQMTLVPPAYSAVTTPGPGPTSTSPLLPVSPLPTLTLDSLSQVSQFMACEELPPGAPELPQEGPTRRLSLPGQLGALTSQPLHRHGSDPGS
Sequence of Cytochrome P450 1A2 (Homo sapiens) (P05177 whole entry, looked up): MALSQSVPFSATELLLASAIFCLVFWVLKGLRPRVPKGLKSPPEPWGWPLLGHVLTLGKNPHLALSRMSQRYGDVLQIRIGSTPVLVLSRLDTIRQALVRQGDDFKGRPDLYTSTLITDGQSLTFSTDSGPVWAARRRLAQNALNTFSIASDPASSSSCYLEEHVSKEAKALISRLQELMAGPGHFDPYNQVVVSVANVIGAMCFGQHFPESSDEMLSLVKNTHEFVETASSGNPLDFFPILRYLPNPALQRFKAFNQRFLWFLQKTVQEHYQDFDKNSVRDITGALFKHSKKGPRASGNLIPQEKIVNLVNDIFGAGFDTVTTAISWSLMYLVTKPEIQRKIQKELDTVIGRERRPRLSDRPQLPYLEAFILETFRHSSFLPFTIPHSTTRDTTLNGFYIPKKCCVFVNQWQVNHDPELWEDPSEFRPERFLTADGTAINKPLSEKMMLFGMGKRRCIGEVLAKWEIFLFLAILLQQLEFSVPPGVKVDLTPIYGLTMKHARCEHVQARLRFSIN
Sequence of Cytochrome P450 2D6 (Homo sapiens) (P10635 whole entry, looked up): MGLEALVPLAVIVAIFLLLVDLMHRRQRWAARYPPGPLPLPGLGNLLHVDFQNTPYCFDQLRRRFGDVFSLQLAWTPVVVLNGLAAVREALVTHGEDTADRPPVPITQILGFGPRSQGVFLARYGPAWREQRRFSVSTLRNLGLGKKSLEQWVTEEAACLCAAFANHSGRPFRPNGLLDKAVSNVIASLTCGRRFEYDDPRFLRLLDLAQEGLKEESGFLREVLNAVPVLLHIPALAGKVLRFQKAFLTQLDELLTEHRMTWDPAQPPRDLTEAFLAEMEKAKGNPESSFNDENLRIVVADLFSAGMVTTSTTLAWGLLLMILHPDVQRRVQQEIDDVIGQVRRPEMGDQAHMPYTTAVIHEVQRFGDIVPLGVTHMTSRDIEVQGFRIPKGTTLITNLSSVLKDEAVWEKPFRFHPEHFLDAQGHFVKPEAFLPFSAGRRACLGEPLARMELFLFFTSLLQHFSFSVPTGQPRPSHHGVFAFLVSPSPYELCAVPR
Sequence of Thyrotropin-releasing hormone receptor (Homo sapiens) (P34981 whole entry, looked up): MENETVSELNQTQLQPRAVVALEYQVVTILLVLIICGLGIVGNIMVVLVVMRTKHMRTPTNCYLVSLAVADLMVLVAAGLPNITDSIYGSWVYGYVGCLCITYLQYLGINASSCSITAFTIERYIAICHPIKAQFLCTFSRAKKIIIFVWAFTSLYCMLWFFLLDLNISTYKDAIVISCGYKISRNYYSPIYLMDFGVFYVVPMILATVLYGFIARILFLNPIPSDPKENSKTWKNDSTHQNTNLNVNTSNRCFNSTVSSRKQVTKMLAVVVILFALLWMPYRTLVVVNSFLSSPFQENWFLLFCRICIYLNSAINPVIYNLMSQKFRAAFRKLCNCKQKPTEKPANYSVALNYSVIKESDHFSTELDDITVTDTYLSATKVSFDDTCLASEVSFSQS
Sequence of Nuclear receptor subfamily 1 group I member 2 (Rattus norvegicus) (Q9R1A7 whole entry, looked up): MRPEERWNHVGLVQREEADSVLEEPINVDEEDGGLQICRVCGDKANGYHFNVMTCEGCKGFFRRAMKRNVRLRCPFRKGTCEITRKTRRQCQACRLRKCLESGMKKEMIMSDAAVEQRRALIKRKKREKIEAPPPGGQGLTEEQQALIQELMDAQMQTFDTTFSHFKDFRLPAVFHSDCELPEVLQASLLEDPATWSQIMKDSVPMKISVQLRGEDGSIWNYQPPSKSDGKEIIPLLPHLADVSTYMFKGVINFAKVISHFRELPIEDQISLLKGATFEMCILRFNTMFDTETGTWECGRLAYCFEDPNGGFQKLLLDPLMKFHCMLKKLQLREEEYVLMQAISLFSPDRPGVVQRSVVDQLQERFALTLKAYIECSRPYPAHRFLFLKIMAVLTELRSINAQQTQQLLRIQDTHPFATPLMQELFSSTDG
Sequence of Cytochrome P450 3A4 (Homo sapiens) (P08684 whole entry, looked up): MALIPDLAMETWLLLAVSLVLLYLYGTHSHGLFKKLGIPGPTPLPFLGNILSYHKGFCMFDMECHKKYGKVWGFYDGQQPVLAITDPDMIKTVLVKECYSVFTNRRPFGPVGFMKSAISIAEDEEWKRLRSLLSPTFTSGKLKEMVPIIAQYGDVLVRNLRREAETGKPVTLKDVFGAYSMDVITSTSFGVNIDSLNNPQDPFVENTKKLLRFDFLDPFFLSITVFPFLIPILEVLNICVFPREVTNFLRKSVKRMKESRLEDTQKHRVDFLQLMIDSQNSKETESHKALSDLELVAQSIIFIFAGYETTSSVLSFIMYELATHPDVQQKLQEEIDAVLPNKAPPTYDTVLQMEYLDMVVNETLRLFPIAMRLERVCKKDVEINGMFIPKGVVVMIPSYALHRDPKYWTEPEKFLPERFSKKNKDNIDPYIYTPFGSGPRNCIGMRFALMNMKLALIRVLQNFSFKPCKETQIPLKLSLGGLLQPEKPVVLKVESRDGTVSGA
Sequence of Cytochrome P450 2C9 (Homo sapiens) (P11712 whole entry, looked up): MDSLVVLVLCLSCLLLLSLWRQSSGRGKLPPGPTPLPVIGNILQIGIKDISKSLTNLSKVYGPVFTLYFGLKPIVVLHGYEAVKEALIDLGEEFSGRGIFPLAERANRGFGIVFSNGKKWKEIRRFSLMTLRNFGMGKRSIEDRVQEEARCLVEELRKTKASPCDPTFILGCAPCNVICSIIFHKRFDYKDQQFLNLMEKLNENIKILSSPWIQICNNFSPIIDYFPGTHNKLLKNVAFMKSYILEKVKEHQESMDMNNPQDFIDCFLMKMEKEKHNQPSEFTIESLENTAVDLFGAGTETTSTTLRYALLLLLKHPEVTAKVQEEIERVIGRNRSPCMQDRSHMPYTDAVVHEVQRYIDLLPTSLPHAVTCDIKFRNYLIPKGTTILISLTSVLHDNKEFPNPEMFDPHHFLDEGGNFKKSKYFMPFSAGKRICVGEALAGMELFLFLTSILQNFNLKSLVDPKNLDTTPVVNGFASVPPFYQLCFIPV
Sequence of Nuclear receptor subfamily 1 group I member 2 (Homo sapiens) (O75469 whole entry, looked up): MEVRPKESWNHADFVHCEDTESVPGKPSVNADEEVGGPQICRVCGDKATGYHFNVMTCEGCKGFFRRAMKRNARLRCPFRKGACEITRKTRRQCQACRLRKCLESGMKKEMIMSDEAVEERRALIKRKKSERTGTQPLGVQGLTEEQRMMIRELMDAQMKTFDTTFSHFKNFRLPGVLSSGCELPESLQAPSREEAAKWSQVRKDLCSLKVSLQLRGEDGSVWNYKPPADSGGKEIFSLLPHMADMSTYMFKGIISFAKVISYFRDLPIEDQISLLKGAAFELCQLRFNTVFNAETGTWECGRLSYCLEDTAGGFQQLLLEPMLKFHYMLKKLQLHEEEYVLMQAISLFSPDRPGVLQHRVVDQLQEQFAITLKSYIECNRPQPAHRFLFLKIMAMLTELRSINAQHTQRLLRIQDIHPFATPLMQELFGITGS

As for `OCCC(F)(F)C(F)(F)C(F)(F)C(F)(F)C(F)(F)C(F)(F)C(F)(F)C(F)(F)F`, the outcome in assay [1] was inactive. Further, the Potency entry in [2], in [3], in assay [4], in assay [5], in [6] and in [7] was “inactive” each time. The Potency entry in [8], in assay [9], in [10] and in assay [11] was “inactive” in each case.
On to `CC(COC(C)(C)C)OCCCO` (stereo not drawn), for which the outcome in [1] and in assay [12] was inactive. Also, the Potency result in assay [2], in assay [3], in assay [5], in [6], in assay [13] and in [9] was “inactive” each time. Further, the Potency result in assay [10] and in assay [11] was “inactive” in each case. In addition, the Potency in [7] was 63.3 µM (active).
With `CC(=O)NCCCCCC(=O)O`, the outcome in [1] and in assay [12] was inactive. For the same compound, the Potency entry in assay [2], in assay [4], in assay [5], in assay [6], in assay [15] and in assay [16] was “inactive” throughout. The Potency entry in [7], in assay [8], in assay [13], in assay [9], in assay [10] and in assay [11] was “inactive” throughout. Moreover, the max activation in assay [14] was 0.55%.
For `O=C(Nc1ccc(Cl)c(Cl)c1)C1CC1`, the compound was called inactive in [1] and in assay [12]. The Potency entry in assay [2], in [3], in assay [15], in [7] and in assay [10] was “inactive” throughout. In addition, the Potency in [6] was 29.8 µM (active); in [8], 11 µM (active); in assay [13], 30.9 µM (active); in [9], 0.456 µM (active). In addition, the max activation in [14] is -0.7%.
On to `OCCN(CCO)c1cccc(Cl)c1`, for which the compound was called inactive in [1]. Moreover, the Potency entry in assay [2], in assay [3], in assay [4], in assay [6], in [7] and in assay [10] was “inactive” each time. In addition, in [11], the Potency result is “inactive”. In addition, in [8], the Potency was 31.7 µM (active).
Consider `CCCCCCCCCCCCCC`, for which the outcome in [1] was inactive. Further, the Potency entry in [2], in assay [3], in [4], in [6], in [7] and in assay [8] was “inactive” in each case. The Potency entry in assay [10] and in [11] was “inactive” in each case.
For `Cc1ccccc1N=O`, the compound was classed as inactive in [1] and in assay [12]. Moreover, the Potency result in assay [2], in [4], in [5], in assay [6], in [7] and in assay [8] was “inactive” in each case. In addition, the Potency result in assay [13] and in [10] was “inactive” in each case. The figures for the Potency in [9] and in assay [11] were 41 µM (active) and 36.5 µM (active), respectively.
Take `Nc1ccc(S(=O)(=O)Nc2ccc(Cl)nn2)cc1`: the outcome in [1] and in assay [12] was inactive. For the same compound, the Potency entry in [2], in assay [4], in [5], in assay [6], in assay [15] and in assay [16] was “inactive” throughout. Besides, the Potency result in [7], in [8], in [9], in assay [10] and in assay [11] was “inactive” each time. The max activation in assay [14] is -0.0524%.
With `O=S(=O)(O)c1cc(O)c2ccc(Nc3ccccc3)cc2c1`, the call in assay [1] and in [12] was inactive. The Potency result in assay [2], in assay [3], in [6], in [9], in assay [10] and in assay [11] was “inactive” in each case. The Potency is 71 µM (active) in [8] and 39.9 µM (active) in [13].

For the origin of these results see PubChem BioAssay (Tox21).
